Results filed as inconclusive are left out. Where a call stands in place of a potency, no number is given. Active and inactive are the calls of the source. Unless noted, the call rests on the fitted dose curve. Square brackets hold non-standard residues; d marks the D form. Peptide text beside a SMILES is read from it. pGlu = O=C1CC[C@@H](C(=O)O)N1
How the values were obtained:
[1] = Nuclear factor erythroid 2-related factor 2/antioxidant responsive element (Nrf2/ARE) small molecule agonists: qHTS cell viability counter screen in human keratinocytes (AID 1919968; active means well fitted curve in the direction sought with a large enough effect in the repeat runs; an effect the other way counts as inactive or inconclusive; further: nearly all actives have a fitted effect of over 55% in size; further: potency means the concentration at half of the fitted maximal effect)
In short: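 After a 5 h attachment period, ARE-reporter keratinocytes were dosed with compounds in DMSO and then cultured 23 h at 37 C. Cell viability came from CellTiter-Fluor signal read after a further 1 h.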

[2] = Nuclear factor erythroid 2-related factor 2/antioxidant responsive element (Nrf2/ARE) small molecule agonists: luciferase reporter gene qHTS assay in human keratinocytes (AID 1919969); further: nearly all actives have a fitted effect of over 35% in size; further: potency means the concentration at half of the fitted maximal effect
[3] = target: KiSS-1 receptor (Homo sapiens) (UniProt Q969F8); experiment: Human kisspeptin (KISS1R) small molecule agonists, calcium flux assay in KISS1R-HEK293 cells (AID 1920064; active means well fitted curve in the direction sought with a large enough effect in the repeat runs; an effect the other way counts as inactive or inconclusive)
In short: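 Kinetic calcium assay, 1 s sampling over 3 min at Ex/Em 480/540, in HEK293 cells engineered with human KISS1R; compounds delivered in DMSO after 1 h dye loading.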

[4] = G protein-coupled receptor (GPCR) small molecule agonists, calcium flux assay: HEK293 wild type cell line counter screen (AID 1920065)
In short: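 Calcium-sensitive dye, loaded 1 h at 37 C into cells cultured 18 h, reports compound-evoked calcium release as fluorescence (Ex/Em 480/540), measured over 3 min. Agonist mode; 15-point titrations, triplicate.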

[5] = p53 small molecule agonists, cell-based qHTS assay with human liver microsomes (AID 1963577);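 further: p53 response element beta-lactamase reporter cells with liver microsomes plus NADPH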
In short: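 16 h, 37 C exposure of p53RE-bla cells to compounds with human liver microsomes and NADPH (0.5 mg/mL final each); detection via LiveBLAzer mixture, 2 h dark at room temperature.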

[6] = p53 small molecule agonists, cell-based qHTS assay with rat liver microsomes (AID 1963578); further: potency means the concentration at half of the fitted maximal effect
In short: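 With rat liver microsomes and NADPH present (0.5 mg/mL final each), p53RE-bla cells are treated with compound for 16 h at 37 C. LiveBLAzer detection mixture is then applied for 2 h at room temperature in the dark.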

[7] = p53 small molecule agonists, cell-based qHTS assay with human liver microsomes: qHTS cell viability counter screen (AID 1963579); further: nearly all actives have a fitted effect of over 45% in size; further: potency means the concentration at half of the fitted maximal effect
In short: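 In this multiplexed counter screen, the reporter plates were subsequently treated with CellTiter-Glo so that cell viability, reflected by luminescence, could be recorded for p53RE-bla cells dosed 16 h with compounds under microsomal activation (HLM and NADPH).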

[8] = p53 small molecule agonists, cell-based qHTS assay with rat liver microsomes: qHTS cell viability counter screen (AID 1963580); further: nearly all actives have a fitted effect of over 45% in size; further: potency means the concentration at half of the fitted maximal effect
In short: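 p53RE-bla HCT-116 cells were exposed 16 h at 37 C to compounds with rat liver microsomes (0.5 mg/mL) and NADPH (0.5 mg/mL). Viability was measured in the same wells as ATP content by CellTiter-Glo luminescence.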

[9] = p53 small molecule agonists, cell-based qHTS assay (AID 1963582; active means well fitted activation curve with a large enough effect in the signal ratio in the repeat runs, not every such curve was filed as active; the % refers to the signal ratio)
In short: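 In this cell-based concentration-response screen, a p53 response element drives beta-lactamase; cells received DMSO-borne compounds after 5 h culture and were incubated a further 16 h before FRET substrate development.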

[10] = target: 5-hydroxytryptamine receptor 2A (Homo sapiens) (UniProt P28223); experiment: 5-hydroxytryptamine receptor 2A (HTR2A) small molecule antagonists, cell-based qHTS assay (AID 1963586); further: nearly all actives have a fitted effect of over 45% in size
In short: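 Antagonist-mode intracellular calcium assay: DOI (4 nM) added after 5 min compound pre-incubation at room temperature to dye-loaded HTR2A-CHO cells. Fluorescence followed for 3 min, sampled every second.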

[11] = target: Muscarinic acetylcholine receptor M1 (Homo sapiens) (UniProt P11229); experiment: Cholinergic receptor muscarinic 1 (CHRM1) small molecule antagonists, cell-based qHTS assay (AID 1963588); further: nearly all actives have a fitted effect of over 40% in size; further: potency means the concentration at half of the fitted maximal effect
In short: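 CHRM1-CHO calcium-flux assay, antagonist mode. Cells were seeded 18 h, dye-loaded 1 h at 37 C and given compound for 5 min at RT, then acetylcholine was added at 50nM. FDSS fluorescence was read 3 min; 15 concentrations, three runs.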

[12] = target: Muscarinic acetylcholine receptor M1 (Homo sapiens) (UniProt P11229); experiment: Cholinergic receptor muscarinic 1 (CHRM1) small molecule agonists, cell-based qHTS assay (AID 1963589); further: nearly all actives have a fitted effect of over 35% in size
In short: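 Measures agonist-induced intracellular calcium rise. Stable human CHRM1 CHO line, 1 h dye load at 37 C, compounds from DMSO, kinetic fluorescence read.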

[13] = cAMP Responsive Elements (CRE) small molecule agonists, cell-based qHTS assay (AID 1963590)
In short: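 A CRE-responsive beta-lactamase reporter in HEK 293T cells was used. Treatment ran 3 h at 37 C; detection used LiveBLAzer B/G FRET substrate for 2 h at room temperature.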

[14] = cAMP Responsive Elements (CRE) small molecule antagonists, cell-based qHTS assay (AID 1963591; active means well fitted inhibition curve with a large enough effect in the signal ratio in the repeat runs, not every such curve was filed as active; the % refers to the signal ratio)
In short: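 HEK293T cells carrying a CRE-driven beta-lactamase reporter receive compound and NKH477 (0.25 uM final) for 3 h. Fluorescence from LiveBLAzer B/G FRET substrate is read after 2 h at room temperature.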

[15] = target: Beta-2 adrenergic receptor (Homo sapiens) (UniProt P07550); experiment: Adrenergic beta2 receptor (ADRB2) small molecule antagonists, cell-based qHTS assay (AID 1963592); further: nearly all actives have a fitted effect of over 50% in size; further: potency means the concentration at half of the fitted maximal effect
In short: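 Cells (CHO, stable ADRB2 overexpression) incubated 18-20hr at 37C; compounds added from DMSO; agonist mix (1nM isoproterenol, 100uM IBMX, 25uM Ro-20-1724) added; 0.5hr RT; d2-cAMP and anti-cAMP-cryptate added; 1hr RT; 665/615 nm read.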

[16] = target: D(2) dopamine receptor (Homo sapiens) (UniProt P14416); experiment: Dopamine D2 receptor (DRD2) small molecule agonists, cell-based qHTS assay (AID 1963594); further: nearly all actives have a fitted effect of over 35% in size
In short: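 HEK293 cells stably expressing human DRD2, pre-treated with PDE inhibitor Ro20-1724 (0.1 mM final) and compound 10 min at room temperature, then stimulated with NKH477 (200nM […]) for 30 min. cAMP read by HTRF (665/620 nm).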

[17] = target: D(2) dopamine receptor (Homo sapiens) (UniProt P14416); experiment: Dopamine D2 receptor (DRD2) small molecule antagonists, cell-based qHTS assay (AID 1963595; active means well fitted inhibition curve with a large enough effect in the signal ratio in the repeat runs, with a control signal flat; the % refers to the signal ratio)
In short: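 HTRF cAMP read-out at 665 and 620 nm emission (340 nm excitation). Antagonist mode: compounds were tested against 12 nM quinpirole in DRD2-HEK293 cells, with 200 nM NKH477 raising cAMP and 0.1 mM Ro20-1724 blocking its breakdown.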

[18] = p53 small molecule agonists, cell-based qHTS assay: qHTS cell viability counter screen (AID 1963581); further: nearly all actives have a fitted effect of over 45% in size
In short: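 Following 5 h attachment, HCT-116 p53RE-bla cells took up compound for 16 h at 37 C; the reporter was read with B/G FRET substrate (2 h RT), and viability then via CellTiter-Glo ATP luminescence.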

[19] = target: 5-hydroxytryptamine receptor 2A (Homo sapiens) (UniProt P28223); experiment: 5-hydroxytryptamine receptor 2A (HTR2A) small molecule agonists, cell-based qHTS assay (AID 1963587); further: nearly all actives have a fitted effect of over 30% in size; further: potency means the concentration at half of the fitted maximal effect
In short: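 CHO cells stably expressing human HTR2A, plated 18 h, loaded with calcium dye 1 h at 37 C. Agonist mode: compounds added and intracellular calcium fluorescence recorded kinetically for 2 min at 1 sec intervals.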

[20] = target: Beta-2 adrenergic receptor (Homo sapiens) (UniProt P07550); experiment: Adrenergic beta2 receptor (ADRB2) small molecule agonists, cell-based qHTS assay (AID 1963593);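 further: CHO cells stably overexpressing human ADRB2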
In short: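 CHO cells stably over-expressing ADRB2 were plated overnight at 37C, then dosed with compounds plus a stimulation mix containing 100uM IBMX and 25uM Ro-20-1724 for 0.5hr at room temperature. cAMP was measured by HTRF competition, 1hr.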

Muscarinic acetylcholine receptor M1 (Homo sapiens), sequence (P11229 whole entry, looked up): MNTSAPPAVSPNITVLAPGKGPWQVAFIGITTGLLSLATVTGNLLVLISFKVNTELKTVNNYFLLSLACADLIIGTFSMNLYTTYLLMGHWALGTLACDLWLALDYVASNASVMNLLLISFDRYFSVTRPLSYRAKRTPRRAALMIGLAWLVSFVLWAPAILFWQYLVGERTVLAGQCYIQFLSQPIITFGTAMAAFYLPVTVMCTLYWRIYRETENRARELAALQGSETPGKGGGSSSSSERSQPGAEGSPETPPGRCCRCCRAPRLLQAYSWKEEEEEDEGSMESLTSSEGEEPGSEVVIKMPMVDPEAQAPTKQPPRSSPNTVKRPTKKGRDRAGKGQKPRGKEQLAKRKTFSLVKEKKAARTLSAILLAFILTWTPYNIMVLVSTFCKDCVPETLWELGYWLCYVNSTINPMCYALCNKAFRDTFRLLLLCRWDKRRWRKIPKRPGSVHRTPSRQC
D(2) dopamine receptor (Homo sapiens), sequence (P14416 whole entry, looked up): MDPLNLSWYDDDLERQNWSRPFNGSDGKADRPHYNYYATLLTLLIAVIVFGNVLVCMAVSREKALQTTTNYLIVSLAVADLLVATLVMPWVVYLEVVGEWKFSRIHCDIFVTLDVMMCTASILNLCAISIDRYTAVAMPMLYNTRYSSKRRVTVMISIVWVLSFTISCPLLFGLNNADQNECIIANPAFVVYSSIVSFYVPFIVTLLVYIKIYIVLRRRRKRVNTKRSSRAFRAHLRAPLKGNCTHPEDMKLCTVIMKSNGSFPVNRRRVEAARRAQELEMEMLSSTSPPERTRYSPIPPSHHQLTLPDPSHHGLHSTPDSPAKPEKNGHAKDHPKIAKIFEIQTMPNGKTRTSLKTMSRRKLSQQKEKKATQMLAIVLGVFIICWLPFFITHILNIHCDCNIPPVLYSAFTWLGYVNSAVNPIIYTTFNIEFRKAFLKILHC
Beta-2 adrenergic receptor (Homo sapiens), sequence (P07550 whole entry, looked up): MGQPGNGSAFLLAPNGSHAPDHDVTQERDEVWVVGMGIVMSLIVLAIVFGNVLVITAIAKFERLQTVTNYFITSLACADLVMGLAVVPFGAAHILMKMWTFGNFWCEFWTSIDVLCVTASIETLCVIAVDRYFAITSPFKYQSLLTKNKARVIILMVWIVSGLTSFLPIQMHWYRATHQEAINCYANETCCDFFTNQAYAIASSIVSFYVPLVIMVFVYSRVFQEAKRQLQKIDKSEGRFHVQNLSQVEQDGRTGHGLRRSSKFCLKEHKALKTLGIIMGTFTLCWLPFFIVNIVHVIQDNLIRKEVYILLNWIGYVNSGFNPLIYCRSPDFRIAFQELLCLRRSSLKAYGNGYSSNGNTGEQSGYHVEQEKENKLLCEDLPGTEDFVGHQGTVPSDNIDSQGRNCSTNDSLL
5-hydroxytryptamine receptor 2A (Homo sapiens), sequence (P28223 whole entry, looked up): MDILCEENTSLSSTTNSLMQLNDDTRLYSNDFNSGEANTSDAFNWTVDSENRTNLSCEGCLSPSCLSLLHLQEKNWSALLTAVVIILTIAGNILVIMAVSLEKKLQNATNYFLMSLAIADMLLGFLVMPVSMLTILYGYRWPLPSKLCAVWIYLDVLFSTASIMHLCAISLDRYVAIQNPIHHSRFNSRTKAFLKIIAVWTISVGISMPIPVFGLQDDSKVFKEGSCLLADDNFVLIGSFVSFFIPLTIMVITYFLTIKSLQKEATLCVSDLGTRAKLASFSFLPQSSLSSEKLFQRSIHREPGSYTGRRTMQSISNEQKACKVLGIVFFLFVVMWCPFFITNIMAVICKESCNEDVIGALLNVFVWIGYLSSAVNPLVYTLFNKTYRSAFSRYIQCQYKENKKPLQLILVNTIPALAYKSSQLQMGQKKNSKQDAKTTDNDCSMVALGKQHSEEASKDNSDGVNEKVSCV
KiSS-1 receptor (Homo sapiens), sequence (Q969F8 whole entry, looked up): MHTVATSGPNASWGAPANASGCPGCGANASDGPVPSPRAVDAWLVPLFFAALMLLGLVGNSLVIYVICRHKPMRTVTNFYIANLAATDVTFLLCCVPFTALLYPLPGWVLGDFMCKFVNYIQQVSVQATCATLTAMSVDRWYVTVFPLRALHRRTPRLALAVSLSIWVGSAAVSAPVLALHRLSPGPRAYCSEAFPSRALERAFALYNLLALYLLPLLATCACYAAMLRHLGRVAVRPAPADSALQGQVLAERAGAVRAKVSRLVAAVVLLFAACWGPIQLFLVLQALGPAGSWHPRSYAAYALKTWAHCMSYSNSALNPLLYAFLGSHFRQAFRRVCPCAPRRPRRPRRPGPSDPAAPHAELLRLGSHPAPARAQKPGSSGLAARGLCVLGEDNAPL

SMILES	Potency [1]	Potency [2]	Potency [3]	Potency [4]	Potency [5]	Potency [6]	Potency [7]	Potency [8]	Potency [9]	Potency [10]	Potency [11]	Potency [12]	Potency [13]	Potency [14]	Potency [15]	Potency [16]	Potency [17]	Potency [18]	Potency [19]	Potency [20]
O=S(=O)(O)c1cc(Cl)c(Cl)cc1Cl	inactive	inactive	inactive	inactive	inactive	inactive	inactive	inactive	inactive	inactive	inactive	inactive	inactive	inactive	inactive	inactive	inactive			
CCCC(CC)c1ccccc1 (configuration not stated)	inactive	inactive	inactive	inactive	inactive				inactive	inactive	inactive	inactive	inactive	inactive	inactive	inactive	inactive	inactive	inactive	
CCCC(=O)OCCc1ccccc1	inactive	inactive	inactive	inactive	inactive	inactive	inactive	inactive	inactive	inactive	inactive			inactive	inactive	inactive	inactive			
CCNC(=O)[C@@H]1CCCN1C(=O)[C@H](CCCN=C(N)N)NC(=O)[C@H](CC(C)C)NC(=O)CNC(=O)[C@H](Cc1ccc(O)cc1)NC(=O)[C@H](CO)NC(=O)[C@H](Cc1c[nH]c2ccccc12)NC(=O)[C@H](Cc1cnc[nH]1)NC(=O)[C@@H]1CCC(=O)N1 ([pGlu]HWSYGLRP-NHEt)	inactive	inactive	inactive	inactive	inactive	inactive	inactive	inactive	inactive				inactive	inactive	inactive	inactive	inactive			
CC(C)c1ccc(O)c(C(C)C)c1	inactive	68.6 µM (active)	inactive	inactive	inactive	inactive		inactive			inactive	inactive			inactive	inactive	inactive	inactive	54.9 µM (active)	
CCOC(=O)C1=C(C)NC(C)=C(C(=O)OCC)C1c1ccccc1/C=C/C(=O)OC(C)(C)C	18.8 µM (active)	inactive	inactive	inactive		19.9 µM (active)	inactive	inactive							inactive	inactive	inactive			
CN[C@H]1CC[C@@H](c2ccc(Cl)c(Cl)c2)c2ccc(S(N)(=O)=O)cc21	61.1 µM (active)	inactive	inactive	inactive	inactive	inactive	inactive	inactive		inactive		inactive			48.6 µM (active)			inactive		
CC(C)C[C@H](NC(=O)CNC(=O)[C@H](Cc1ccc(O)cc1)NC(=O)[C@H](CO)NC(=O)[C@H](Cc1c[nH]c2ccccc12)NC(=O)[C@H](Cc1cnc[nH]1)NC(=O)[C@@H]1CCC(=O)N1)C(=O)N[C@@H](CCCN=C(N)N)C(=O)N1CCC[C@H]1C(=O)NCC(N)=O (stereo in doubt)	inactive	inactive	inactive	inactive		inactive	inactive	inactive	inactive				inactive	inactive	inactive	inactive	inactive	inactive		inactive
CC(=O)N[C@@H](CCC(=O)O)C(=O)O	inactive	inactive	inactive	inactive			inactive	inactive		inactive	inactive	inactive	inactive	inactive	inactive	inactive		inactive	inactive	
CC(C)(C)c1ccc(OC2CCCCC2O)cc1 (configuration not stated)	inactive	38.6 µM (active)	inactive	inactive	inactive	inactive	inactive	1.62 µM (active)			inactive			inactive		inactive	inactive	inactive	43.6 µM (active)	
CC(=O)S[C@@H]1CC2=CC(=O)CC[C@]2(C)[C@H]2CC[C@@]3(C)[C@@H](CC[C@@]34CCC(=O)O4)[C@H]12	inactive	24.3 µM (active)	inactive	inactive	inactive			inactive							inactive	inactive		inactive		
O=C1C=CC(=O)N1c1cccc(N2C(=O)C=CC2=O)c1	54.5 µM (active)	4.86 µM (active)	inactive	inactive	inactive		40.8 µM (active)		inactive	inactive	inactive	inactive								
CCCCCCOC(=O)NC(=N)c1ccc(NCc2nc3cc(C(=O)N(CCC(=O)OCC)c4ccccn4)ccc3n2C)cc1	inactive	inactive	inactive	inactive	inactive	inactive	inactive	inactive			inactive	inactive			inactive	inactive			inactive	inactive
O=C1NC(=O)c2cc([N+](=O)[O-])ccc21	inactive	inactive	inactive	inactive	inactive	inactive	inactive	inactive		inactive	inactive	inactive	inactive	inactive	inactive	inactive	inactive	inactive	55.4 µM (active)	
CCCCC(=O)O[C@]1(C(=O)CO)[C@@H](C)C[C@H]2[C@@H]3CCC4=CC(=O)C=C[C@]4(C)[C@@]3(F)[C@@H](O)C[C@@]21C	inactive	inactive	inactive	inactive	inactive	inactive		inactive	inactive	inactive	inactive	inactive				inactive	inactive	inactive		
CCCCCCCCCCCCOCCOCCOCCOCCOCCOCCOCCOCCOCCO	29.8 µM (active)	inactive	inactive	inactive	inactive	inactive		inactive	inactive		9.18 µM (active)	inactive			inactive		inactive	inactive	inactive	
CCCc1ncc(C[n+]2ccccc2C)c(N)n1	inactive	inactive	inactive	inactive	inactive	inactive	inactive	inactive	inactive		inactive	inactive	inactive	inactive	inactive	inactive		inactive		

Reference: PubChem BioAssay (Tox21)
